Measurements reported in PubChem BioAssay.
Results filed as inconclusive are left out. The source made the active and inactive calls.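 The calls were made as follows, unless noted: active = viability at or below 30% in both replicate assays; inconclusive = viability at or below 30% in just one of the two assays; inactive = the rest.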

Tests used:
[1] = Her2 expression decrease, cell viability multiplex – SKBR3 breast tumor cells, AlphaScreen, ATP viability, primary screen (AID 461;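 active = Her2 level under about 52% in both replicate screens, with viability over 70% of control, limit read from the data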;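 as to Her2 level: lower value means less Her2 protein in the cells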;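 as to viability: percent of carrier control wells set as 100% viability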); conditions: SKBR3 Her2 protein level, 18-24 h, measured here: SKBR3 viability, ATP luminescence, at 10 µM
[2] = target: Receptor tyrosine-protein kinase erbB-2 (Homo sapiens) (UniProt P04626); experiment: as above; conditions: 18-24 h, at 10 µM, stronger effect = lower value
[3] = reduced viability of SK-BR-3 breast cancer cells – cell-based, 24 h, human, pilot screen (AID 572;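 active = viability at or below 10% of carrier control in both of two separate runs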;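 also: compound exposure lasted between 18 and 24 h rather than exactly 24 h; 100% = carrier-treated control wells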); conditions: SK-BR-3 viability, CellTiter-Glo luminescence, at 10 µM, stronger effect = lower value
[4] = HUVEC growth inhibition – cell-based, human, primary screen (AID 575); conditions: HUVEC proliferation, CellTiter-Glo luminescence, 72 h; at 10 µM; stronger effect = lower value;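 also: 100% = median of untreated cell wells with 0.1% DMSO on each plate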
[5] = H69AR cell proliferation blockers – human, duplicate replicates, primary screen (AID 580;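 active = viability at or under a set limit in both replicates, limit being median viability minus 3 SD, cut at about 48% in these data, passing the limit was not always enough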;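 also: 100% = mean luminescence of untreated wells and 0% = no signal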); conditions: H69AR lung tumor cells viability, ATP luminescence, 72 h; at 10 µM; stronger effect = lower value
[6] = MRP1 drug-resistance reversers in H69AR cells – cell-based, doxorubicin co-treatment, pilot screen (AID 601;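 active = viability loss from added drug above about 55%, and viability with drug at most 40%, in both replicates, limit read from the data, passing the limit was not always enough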); conditions: CellTiter-Glo, 72 h, at 10 µM; for differential viability (reversal): stronger effect = higher value
[7] = yeast transport mutant growth inhibition pilot in 384-well plates, post-Golgi transport modulator project (AID 636; in the data active = inhibition above about 31%); conditions: absorbance 615 nm, about 18 h, stronger effect = higher value
[8] = growth suppression of yeast trafficking mutant, preliminary HTS, modulators of trafficking downstream of Golgi apparatus project, 1536-format plate, OD 615 nm (AID 637; in the data active = inhibition above about 30%); conditions: yeast transport mutant growth, absorbance 615 nm, 18 h; stronger effect = higher value
[9] = S. cerevisiae growth inhibition in permissive medium (OD615), pilot counter-assay for S. cerevisiae lifespan shortening project, permissive growth control (AID 705;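 active = growth inhibition above 25% in both replicates, a cutoff set 3 SD above the mean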); conditions: OD615, 24 h, at 10 µM, stronger effect = higher value
[10] = S. cerevisiae growth inhibition in restrictive medium, OD615, pilot screen, restrictive growth control, yeast lifespan reduction project (AID 706;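 active = growth inhibition above a set limit, 3 SD over mean compound inhibition, in both replicates, cut at about 43% in these data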;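 also: modified DeaD lifespan yeast strain shifted to restrictive glucose medium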); conditions: OD615, 48 h, at 10 µM, stronger effect = higher value
[11] = doxorubicin toxicity protection in MRP-1 cells – H69AR cells, CellTiter-Glo, duplicate, MRP-1 activator project, pilot screen (AID 807;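 active = viability increase at or above a cutoff of the median across tested compounds plus 3 SD, cut at about 8.5% in these data, passing the limit was not always enough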;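 also: compound pretreatment 18-22 h then 72 h combined with doxorubicin; 0% = doxorubicin alone and 100% = vehicle without doxorubicin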); conditions: H69AR viability with doxorubicin, CellTiter-Glo luminescence; at 10 µM; stronger effect = higher value
[12] = viability of HCT116 without oncogenic beta-catenin – human colon tumor cells, pilot screen (AID 823;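 active = cell viability at or below a set limit in both duplicate runs, the limit being the all-compound median minus 4 SD, cut at about 23% in these data, passing the limit was not always enough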;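 also: 0% = wells killed by 20 µM Hyamine and 100% = untreated DMSO cell wells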); conditions: HCT116 beta-catenin knockout viability, CellTiter-Glo, 60 h; at 10 µM; stronger effect = lower value
[13] = viability of PTEN-null HCT116 cells – cell-based, HCT116 clonal line, CellTiter-Glo, pilot screen (AID 824;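 active = viability at or below 27.92% in each of two runs, the all-compound median minus 4 SD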;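 also: 0% = 20 µM Hyamine control and 100% = vehicle cell control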); conditions: HCT116 PTEN-deleted viability, 60 h, at 10 µM, stronger effect = lower value
[14] = RAM pathway blockade in budding yeast – dse1pr::URA3 reporter, 5-FOA selection, pilot screen (AID 869;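 active = inhibition over a set limit, the all-compound mean plus 3 SD, in both replicate runs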;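 also: 0% = DMSO wells with no growth and 100% = 10 µM 1-NA-PP1 with full growth; RAM network block rescues cells from 5-FOA so hits raise OD615 growth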); conditions: S. cerevisiae dse1pr::URA3 5-FOA growth, OD615, 2 d; at 10 µM; stronger effect = higher value; strain carries analog-sensitive mutant Cbk1 kinase
[15] = RAM signaling pathway blockade in yeast – S. cerevisiae, Pdr1DBD-CYC8 efflux-inhibited sensitized strain, primary screen (AID 1298;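 active = RAM network inhibition above 8.4% in each of two replicates, 3 SD over the compound average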;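 also: 0% = DMSO untreated cells without growth and 100% = 10 µM 1-NA-PP1 full growth; higher means more yeast growth rescued from 5-FOA killing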); conditions: S. cerevisiae cbk1-as DSE1-URA3 strain, 5-FOA growth OD615, 2 d; at 50 µM; stronger effect = higher value
[16] = H69AR cells + 2 uM doxorubicin, measured here: viability with 2 uM doxorubicin, stronger effect = lower value
[17] = H69AR cells, compound alone cytotoxicity

Receptor tyrosine-protein kinase erbB-2 (Homo sapiens), sequence (P04626 whole entry, looked up): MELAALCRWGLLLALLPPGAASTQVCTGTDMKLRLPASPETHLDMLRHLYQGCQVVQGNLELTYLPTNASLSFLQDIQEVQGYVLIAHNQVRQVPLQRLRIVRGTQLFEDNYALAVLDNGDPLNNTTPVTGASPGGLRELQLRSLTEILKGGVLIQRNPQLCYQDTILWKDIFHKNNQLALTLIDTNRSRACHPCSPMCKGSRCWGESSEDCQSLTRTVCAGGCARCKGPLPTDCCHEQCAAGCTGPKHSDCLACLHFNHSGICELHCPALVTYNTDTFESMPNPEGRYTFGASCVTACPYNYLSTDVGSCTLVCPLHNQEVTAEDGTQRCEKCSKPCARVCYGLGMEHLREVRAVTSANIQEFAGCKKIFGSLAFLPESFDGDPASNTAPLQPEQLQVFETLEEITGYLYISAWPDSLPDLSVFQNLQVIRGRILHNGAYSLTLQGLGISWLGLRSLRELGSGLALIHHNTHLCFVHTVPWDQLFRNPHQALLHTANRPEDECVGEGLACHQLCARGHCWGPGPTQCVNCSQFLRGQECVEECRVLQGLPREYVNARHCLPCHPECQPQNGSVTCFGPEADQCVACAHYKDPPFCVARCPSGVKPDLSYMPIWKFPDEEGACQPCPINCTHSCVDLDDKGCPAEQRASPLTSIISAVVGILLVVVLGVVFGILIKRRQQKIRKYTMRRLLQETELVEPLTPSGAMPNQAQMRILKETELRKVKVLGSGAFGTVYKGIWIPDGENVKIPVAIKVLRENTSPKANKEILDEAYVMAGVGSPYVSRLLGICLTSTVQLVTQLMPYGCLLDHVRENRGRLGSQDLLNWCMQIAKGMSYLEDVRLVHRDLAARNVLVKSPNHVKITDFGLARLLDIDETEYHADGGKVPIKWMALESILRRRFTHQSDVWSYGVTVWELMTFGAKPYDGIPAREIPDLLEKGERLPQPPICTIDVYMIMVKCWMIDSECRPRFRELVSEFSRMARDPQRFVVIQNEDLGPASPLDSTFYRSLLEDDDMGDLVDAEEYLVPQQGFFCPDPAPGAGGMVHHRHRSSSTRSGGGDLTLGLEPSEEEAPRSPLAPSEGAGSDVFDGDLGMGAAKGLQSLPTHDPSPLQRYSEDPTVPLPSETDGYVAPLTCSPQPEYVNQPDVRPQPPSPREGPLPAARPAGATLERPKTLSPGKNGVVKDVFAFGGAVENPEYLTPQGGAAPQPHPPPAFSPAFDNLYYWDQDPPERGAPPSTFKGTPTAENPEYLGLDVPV

| Compound | viability [1] | Her2 level [2] | viability [3] | viability [4] | viability [5] | differential viability (reversal) ([6]; H69AR cells + 2 uM doxorubicin) | viability [6, 16] | viability [6, 17] | inhibition [7] | inhibition [8] | growth inhibition [9] | growth inhibition [10] | viability increase [11] | viability [12] | viability [13] | inhibition [14] | RAM network inhibition [15] |
| --- | --- | --- | --- | --- | --- | --- | --- | --- | --- | --- | --- | --- | --- | --- | --- | --- | --- |
| CCOC(=O)N1CCC(c2cc(=O)n3[nH]cc(C(=O)OC)c3n2)CC1 | 94.5% | 101% (inactive) | 94.5% (inactive) | 92.1% (inactive) | 92.2% (inactive) | 9.5% (inactive) | 82.7% | 92.2% | -4% (inactive) | 0.83% (inactive) | 2.45% (inactive) | 9.29% (inactive) | -0.6% (inactive) | 88.8% (inactive) | 101% (inactive) | 0.045% (inactive) | 0.56% (inactive) |
| Cc1ccc(S(=O)(=O)Cc2ccc(C(=O)N3CCN(Cc4ccccc4)CC3)o2)cc1 | 86.5% | 80.5% (inactive) | 86.5% (inactive) | 106% (inactive) | 85.8% (inactive) | -8.85% (inactive) | 94.6% | 85.8% | -0.9% (inactive) | 3.5% (inactive) | 0.06% (inactive) | -3.51% (inactive) | -1.59% (inactive) | 97.3% (inactive) | 94.9% (inactive) | 1.59% (inactive) | 6.48% (inactive) |
| C=CCSc1nnc(-c2cccnc2)o1 | 95% | 99.5% (inactive) | 95% (inactive) | 103% (inactive) | 96.9% (inactive) | 9.17% (inactive) | 87.8% | 96.9% | -5.6% (inactive) | 9% (inactive) | -1.77% (inactive) | 7.71% (inactive) | -1.02% (inactive) | 101% (inactive) | 101% (inactive) | 0.94% (inactive) | 0.16% (inactive) |
| CC1C(=O)C(C)C(c2cccs2)NC1c1cccs1 (stereo not drawn) | 83% | 100% (inactive) | 83% (inactive) | 101% (inactive) | 104% (inactive) | 3.58% (inactive) | 100% | 104% | 1.73% (inactive) | 2.42% (inactive) | -1.82% (inactive) | -0.61% (inactive) | 0.03% (inactive) | 87.3% (inactive) | 91% (inactive) | 0.78% (inactive) | 1.45% (inactive) |
| O=P(O)(CCc1ccccc1)CN1CCCCC1 | 106% | 106% (inactive) | 106% (inactive) | 102% (inactive) | 95.5% (inactive) | 3.43% (inactive) | 92% | 95.5% | 7.97% (inactive) | -1.97% (inactive) | -2.51% (inactive) | -11.9% (inactive) | -0.92% (inactive) | 102% (inactive) | 98.8% (inactive) | 2% (inactive) | 1.24% (inactive) |
| CCN(CC)CCNC(=O)c1ccc(CS(=O)(=O)c2ccc(Br)cc2)o1 | 92.5% | 110% (inactive) | 92.5% (inactive) | 100% (inactive) | 95.9% (inactive) | 5.79% (inactive) | 90.1% | 95.9% | -0.26% (inactive) | 0.17% (inactive) | -12.3% (inactive) | -17.7% (inactive) | -2.1% (inactive) | 97.1% (inactive) | 96.5% (inactive) | 0.92% (inactive) | 0.74% (inactive) |
| O=C(Nc1ccc2c(c1)OCO2)c1ccc(CN2CCOCC2)cc1 | 97.5% | 88% (inactive) | 97.5% (inactive) | 98.7% (inactive) | 97.3% (inactive) | 9.03% (inactive) | 88.3% | 97.3% | -7.07% (inactive) | 7.1% (inactive) | -6.27% (inactive) | -16.3% (inactive) | 0.57% (inactive) | 71.3% (inactive) | 81.5% (inactive) | -0.165% (inactive) | 9.65% (inactive) |
| CCOc1ccc(CCN2C(=O)C3C4C=CC(C4)C3C2=O)cc1OCC (stereo not drawn) | 96% | 93.5% (inactive) | 96% (inactive) | 97.7% (inactive) | 87.9% (inactive) | 4.56% (inactive) | 83.4% | 87.9% | -6.27% (inactive) | -1.67% (inactive) | 0.49% (inactive) | 3.99% (inactive) | -0.38% (inactive) | 102% (inactive) | 101% (inactive) | 1.38% (inactive) | 1.5% (inactive) |
| COCCOC(=O)C1=C(C)OC(N)=C(C#N)C1c1ccc2c(c1)OCO2 (stereo not drawn) | 98% | 91.5% (inactive) | 98% (inactive) | 93.7% (inactive) | 84.8% (inactive) | 4.96% (inactive) | 79.8% | 84.8% | -3.12% (inactive) | -7.5% (inactive) | 2.33% (inactive) | -2.95% (inactive) | -1.47% (inactive) | 106% (inactive) | 105% (inactive) | 0.465% (inactive) | 3.07% (inactive) |
| CCOc1ccc2[nH]c(C)cc(=O)c2c1 | 100% | 100% (inactive) | 100% (inactive) | 94.8% (inactive) | 108% (inactive) | 18.7% (inactive) | 89.6% | 108% | 0% (inactive) | -9.02% (inactive) | -12.8% (inactive) | 3.82% (inactive) | -2.11% (inactive) | 96.7% (inactive) | 88.4% (inactive) | 2.86% (inactive) | 3.45% (inactive) |
| Cc1cccc(N2CCN(C(=O)c3cc4ccccc4oc3=O)CC2)c1C | 90.5% | 116% (inactive) | 90.5% (inactive) | 98.6% (inactive) | 100% (inactive) | 8.08% (inactive) | 92% | 100% | -6.53% (inactive) | -7.67% (inactive) | -4.18% (inactive) | -0.595% (inactive) | 1.65% (inactive) | 88.5% (inactive) | 94.3% (inactive) | 0.78% (inactive) | -1.13% (inactive) |
| CCCCCn1c(CN2CCN(C(=O)c3ccco3)CC2)nc2c1c(=O)n(C)c(=O)n2C | 96.5% | 103% (inactive) | 96.5% (inactive) | 92.8% (inactive) | 77.5% (inactive) | 27.9% (inactive) | 49.5% | 77.5% | -5.6% (inactive) | -5.83% (inactive) | -0.285% (inactive) | -8.78% (inactive) | -2.57% (inactive) | 93.6% (inactive) | 93.2% (inactive) | -0.2% (inactive) | 1.17% (inactive) |
| CC(C)CCn1c(NCCc2ccccc2)nc2c1c(=O)n(C)c(=O)n2C | 80% | 57.5% (inactive) | 80% (inactive) | 50.8% (inactive) | 81.8% (inactive) | -0.235% (inactive) | 82.1% | 81.8% | -2.93% (inactive) | 2.17% (inactive) | -0.96% (inactive) | 8.48% (inactive) | -2.21% (inactive) | 57.1% (inactive) | 57.4% (inactive) | 1.94% (inactive) | -0.32% (inactive) |
| CCn1cc(SCC(=O)Nc2cc(C)on2)c2ccccc21 | 110% | 84% (inactive) | 110% (inactive) | 89.4% (inactive) | 84% (inactive) | 3.56% (inactive) | 80.5% | 84% | -4.13% (inactive) | -1.15% (inactive) | -5.85% (inactive) | -7.99% (inactive) | 1.09% (inactive) | 92.3% (inactive) | 92.3% (inactive) | 1.87% (inactive) | 2.85% (inactive) |
| O=C(c1ccc(=O)[nH]c1)N(Cc1ccco1)C1(C(=O)NC2CCCC2)CCCCC1 | 102% | 99.5% (inactive) | 102% (inactive) | 102% (inactive) | 104% (inactive) | 11.9% (inactive) | 91.7% | 104% | -7.81% (inactive) | -3.17% (inactive) | 2.31% (inactive) | -5.5% (inactive) | -2% (inactive) | 98.6% (inactive) | 100% (inactive) | -0.16% (inactive) | 1.35% (inactive) |
| COc1ccccc1CC(=O)Nc1ccc(OC)c(OC)c1 | 102% | 98.5% (inactive) | 102% (inactive) | 101% (inactive) | 89.6% (inactive) | 6% (inactive) | 83.6% | 89.6% | -6.76% (inactive) | 5.74% (inactive) | -8.11% (inactive) | -4.82% (inactive) | -0.4% (inactive) | 101% (inactive) | 104% (inactive) | 1.22% (inactive) | 2.2% (inactive) |
| CCOc1ccccc1C1C(C(=O)Nc2ccc(OC)cc2)=C(C)Nc2nc(CCCO)nn21 (stereo not drawn) | 87.5% | 89.5% (inactive) | 87.5% (inactive) | 84.4% (inactive) | 91.3% (inactive) | 8.7% (inactive) | 82.6% | 91.3% | -0.4% (inactive) | -2.17% (inactive) | -9.82% (inactive) | -7.01% (inactive) | -0.17% (inactive) | 109% (inactive) | 98.7% (inactive) | 0.865% (inactive) | 1.36% (inactive) |
| CCOc1ccc(NC2c3ccccc3C(=O)N2Cc2ccco2)cc1 (stereo not drawn) | 83.5% | 96.5% (inactive) | 83.5% (inactive) | 98.7% (inactive) | 96.2% (inactive) | -2.58% (inactive) | 98.8% | 96.2% | 5% (inactive) | 7.83% (inactive) | 3.67% (inactive) | 6.9% (inactive) | -0.75% (inactive) | 92.6% (inactive) | 85.4% (inactive) | 1.4% (inactive) | 5.57% (inactive) |
| O=C1CC(c2ccccc2)CC(O)=C1C=NCCN1CCOCC1 (stereo not drawn) | 96.5% | 85.5% (inactive) | 96.5% (inactive) | 85.7% (inactive) | 102% (inactive) | 5.44% (inactive) | 96.2% | 102% | -7.97% (inactive) | -1.48% (inactive) | -4.59% (inactive) | 9.74% (inactive) | 0.42% (inactive) | 94.7% (inactive) | 93.2% (inactive) | 1.16% (inactive) | -0.52% (inactive) |
